The record followed here is PubChem BioAssay AID686979 (National Center for Advancing Translational Sciences (NCATS), 2013).

Among all 420,000 compounds or so, about 50,000 (12%) were called active. Entries that show only a call come without a potency. Inconclusive results (about 26%) are left out. Calls follow the shape of the dose curve; as a rule, active = well fitted inhibition curve with a large enough effect; inconclusive = small, poorly fitted or top-dose-only effect; inactive = flat fitted curve, though single readings scatter. This excerpt belongs to a sample that is enriched for actives.
Potency is read from the fitted curve at half-maximal effect.

This test is described as follows: qHTS for Inhibitors of human tyrosyl-DNA phosphodiesterase 1 (TDP1): qHTS in cells in presence of CPT. Also: nearly all actives have a fitted effect of over 55% in size. The following applies: chicken DT40 Tdp1-/-;hTDP1 cells + 20 nM CPT, ATP luminescence, 48 h; series mostly up to 46.2 µM. Put shortly:
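Chicken DT40 Tdp1-/- cells stably complemented with human TDP1 were seeded at 400 cells/well in medium containing 20 nM camptothecin, exposed to pin-transferred compounds, and grown at 37 °C for at least 48 hr. Viability was read as ATP luminescence.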
For `COc1ccccc1NC(=O)c1ccc2nc(N3C(=O)CCC3=O)sc2c1`, the Potency result was “inactive”.

For the molecule `CCOC(=O)N1CCN(C(=S)Nc2ccc(C)cc2C)CC1`, the Potency result is “inactive”.

`CC(=O)NC1=NN(C(C)=O)C(C)(CCS(=O)(=O)c2ccc(Cl)c(Cl)c2)S1` (configuration not stated): the Potency entry is “inactive”.

As for `COc1ccc2ccccc2c1/C=N/NC(=O)c1cc(C)[nH]n1`, the Potency is 8.2 µM (active).

For the molecule `Cn1ncc(Br)c1C(=O)NC1CCCC1`, the Potency result was “inactive”.

For the molecule `CCCOc1ccc(Cc2c(O)nc(SC)[nH]c2=O)cc1C`, the Potency result is “inactive”.

Consider `COc1cccc(NC(=O)CN2CCN(c3nc(-c4cccc(OC)c4)cs3)CC2)c1`, for which the Potency result is “inactive”.

As for `O=C(Nc1cc(-c2nn(CC(=O)N3CCCCC3)c(=O)c3ccccc23)ccc1N1CCOCC1)c1ccc(Cl)cc1`, the Potency result was “inactive”.

Consider `CCOc1ccc(N/C(N)=N/c2nc(C)c(C)c(=O)[nH]2)cc1`, for which the Potency result is “inactive”.

In the case of `Brc1ccc(OCCn2ccnc2)cc1`, the Potency entry was “inactive”.

Regarding `O=c1ccn([C@@H]2O[C@H](COP(=O)(O)OP(=O)(O)OP(=O)(O)O)[C@@H](O)[C@H]2O)c(=O)[nH]1`, the Potency result is “inactive”.

For the molecule `N#Cc1c(-c2ccc(F)cc2)cc(C2CC2)nc1SCC(=O)c1cccs1`, the Potency entry is “inactive”.

On to `COc1ccc(C(=O)Nc2onc3c2CCCC3)cc1`, for which the Potency entry was “inactive”.

As for `CSc1nnc(CNC(=O)c2ccccc2)n1-c1ccc(F)cc1`, the Potency result was “inactive”.

In the case of `COc1cccc(CN(C)CC2CCCN(CCc3ccc(Cl)cc3)C2)c1OC` (configuration not stated), the Potency is 16.4 µM (active).

`CCC(C)C(NC(=O)C1CCC(=O)N1C(=O)OCc1ccccc1)C(=O)NC(C(=O)N1CCCC1C(N)=O)C(C)CC` (configuration not stated): the Potency entry is “inactive”.

As for `OCCCC1CCCCN1Cc1nc(Cc2ccccc2Cl)no1` (configuration not stated), the Potency result is “inactive”.

With `O=[N+]([O-])c1ccc(NC(=S)N2CCN(c3ccccn3)CC2)cc1`, the Potency is 16.4 µM (active).

For the molecule `Cc1cc(C)nc(SCC(=O)N(C)C)n1`, the Potency entry is “inactive”.

Consider `CNc1ccc(-c2nc(-c3ccccc3C)no2)cc1[N+](=O)[O-]`, for which the Potency result is “inactive”.

Turning to `O=C(NNC(=O)C1CCC1)c1ccccc1`, the Potency result is “inactive”.

In the case of `COc1ccc(CCNC(=O)C2CCCN2C(=O)Nc2ccccc2)cc1OC` (configuration not stated), the Potency entry is “inactive”.

For the molecule `CCc1nn(CCCC(=O)NC(C)c2ccccc2)c(=O)c2cc3occc3n12` (configuration not stated), the Potency entry was “inactive”.

With `CCCCn1c(N)c(N(CC)C(=O)c2ccccc2C(F)(F)F)c(=O)[nH]c1=O`, the Potency result was “inactive”.

Consider `O=C(CCN1C(=O)c2ccccc2C1=O)NCCCn1ccnc1`, for which the Potency result was “inactive”.

For the molecule `CCOC(=O)c1c(C)[nH]c(CCC(=O)NCCCN2CCN(c3cccc(Cl)c3)CC2)c1C`, the Potency was 13 µM (active).

In the case of `CN1CCC(=NNC(=O)c2ccc(N(Cc3ccc(Cl)cc3)S(C)(=O)=O)cc2)CC1`, the Potency result was “inactive”.

With `CCS(=O)(=O)Nc1cc(C(=O)N2C[C@@H](C)O[C@@H](C)C2)c2c(c1)nc(-c1ccccc1)n2C`, the Potency result was “inactive”.

For the molecule `Cc1c(C(=O)N2CCCC2)c(S(=O)(=O)NCC(C)c2ccccc2)c(C)n1C` (configuration not stated), the Potency entry is “inactive”.

For `COc1cccc(/C=C/C(=O)Nc2ccc3c(c2)OCCO3)c1`, the Potency entry is “inactive”.

For the molecule `CCc1ccc(C2C(C#N)=C(N)Oc3n[nH]c(CC(=O)OC)c32)cc1` (configuration not stated), the Potency entry was “inactive”.

Turning to `CCCC(CNC(=O)COC(=O)C1=NNC(=O)CC1)c1ccc(Cl)cc1Cl` (configuration not stated), the Potency entry is “inactive”.

Regarding `Cc1ccc(-c2c[n+](CC(=O)Nc3ccccc3)c3n2CCC3)cc1`, the Potency is 11.6 µM (active).

For the molecule `CSc1nnc(C2CCCN(CC(=O)Nc3ccccc3N3CCOCC3)C2)n1C(C)C` (configuration not stated), the Potency result is “inactive”.

In the case of `CCN(CC(=O)NCc1ccc(Cl)cc1)C(=O)CSc1ccccc1`, the Potency entry was “inactive”.

`COc1ccc(C(=O)NC2CCN(C(=S)NCCc3ccccc3)CC2)cc1`: the Potency entry is “inactive”.

As for `Fc1ccccc1CNC(=S)Nc1ccc(Cl)cc1`, the Potency was 20.6 µM (active).

Take `CCOC(=O)N1CCN(C(=O)c2ccc3nc4cc(Cl)ccc4c(=O)n3c2)CC1`: the Potency entry was “inactive”.

In the case of `CC[C@]12c3[nH]c4cc(CCC(=O)N(C)C)ccc4c3CCN1C(=O)[C@@H](CC(=O)NCc1ccco1)C[C@@H]2C(=O)N1CCN(C(=O)c2ccco2)CC1`, the Potency result was “inactive”.

`Cc1ccc(-c2cc(=O)c3ccc(Cl)cc3[nH]2)cc1`: the Potency result was “inactive”.

With `O=C(N/N=C/c1ccc2c(c1)OCO2)c1ccc(Cn2cc([N+](=O)[O-])cn2)o1`, the Potency result was “inactive”.

Consider `O=C(CN1CCN(c2ncccn2)CC1)Nc1ccccc1C(F)(F)F`, for which the Potency result is “inactive”.

On to `O=C(NCCCN1CCCCC1)c1ccc2c(c1)NC(=O)C(N1CCOCC1)S2` (configuration not stated), for which the Potency result was “inactive”.

For `COc1ccc(C(=O)N2CCCN(C)CC2)c(OC)c1`, the Potency result is “inactive”.

With `COc1ccccc1C(=O)NC(=S)NC12CC3CC(CC(C3)C1)C2`, the Potency entry was “inactive”.

With `COc1c(F)c(F)c(-c2csc(N)n2)c(F)c1F`, the Potency entry is “inactive”.

For `CN1CCN(c2ccc(NC(=O)c3ccc4c(c3)OCCO4)cc2Cl)CC1`, the Potency result is “inactive”.

With `COC(=O)c1ccc(NCC(=O)c2ccccc2)cc1`, the Potency result is “inactive”.

As to `Cc1cc(C)c(C#N)c(SCc2[nH]nc3c2C(c2ccccc2)C(C#N)=C(N)O3)n1` (configuration not stated), the Potency result is “inactive”.

Turning to `CCNC(=O)N1CCN(S(=O)(=O)c2ccc3c(c2)OCCCO3)CC1`, the Potency result was “inactive”.

Consider `O=[N+]([O-])c1cc2ccccc2nc1-c1ccccc1`, for which the Potency result is “inactive”.

As for `C[C@H]1NS(=O)(=O)c2cc(Cl)ccc2O[C@@H]1c1ccccc1`, the Potency entry is “inactive”.

For `Nc1ccc2nn(-c3ccc(Cl)cc3)nc2c1`, the Potency is 6.51 µM (active).

On to `COc1ccc(/C=N\NC(=O)c2sc(N)nc2C)cc1OC`, for which the Potency entry was “inactive”.

Consider `CC(C)(C)c1nnc(NC(=O)C2c3ccccc3Oc3ccccc32)s1`, for which the Potency is 23.1 µM (active).

Turning to `COc1ccc(CNC(=O)C[C@H]2C[C@H](C(=O)N3CCOCC3)[C@@]3(CCC4CCCC4)c4[nH]c5ccc(Cl)cc5c4CCN3C2=O)cc1OC`, the Potency is 16.4 µM (active).

Take `O=S(=O)(c1ccc(NC(=S)NN=C(C2CC2)C2CC2)cc1)N1CCOCC1`: the Potency entry is “inactive”.

Regarding `Cc1cc(O)ccc1-c1cnc2ccccc2n1`, the Potency entry is “inactive”.

Take `CN(C)CCN(C(=O)CN1C(=O)c2ccccc2C1=O)c1nc2cc3c(cc2s1)OCCO3`: the Potency entry was “inactive”.

For `COc1ccc(OC)c(Cc2cnc3nc(N)nc(N)c3c2C)c1`, the Potency was 0.259 µM (active).

For `CCCOC(=O)c1cc2ccccc2oc1=O`, the Potency result was “inactive”.

`O=C(CCCCn1c(=O)[nH]c2ccccc2c1=O)NCc1ccc2c(c1)OCO2`: the Potency entry was “inactive”.

For `CCc1cc(=O)oc2c(C)c(OCC(=O)NCCN3CCOCC3)ccc12`, the Potency was 23.1 µM (active).

`COc1ccc(NC(=O)C2COc3ccccc3O2)cc1` (configuration not stated): the Potency entry was “inactive”.

On to `Cc1ccc2cc(CCNC(=O)c3c(-c4ccccc4Cl)noc3C)c(=O)[nH]c2c1`, for which the Potency was 23.1 µM (active).

As to `COc1ccc(N(C(=O)c2cccnc2)S(=O)(=O)c2ccc(OC)c(OC)c2)cc1`, the Potency result was “inactive”.

As to `Cc1cccc(NC(=O)c2cccc(C(F)(F)F)c2)c1`, the Potency entry was “inactive”.
